Source: PubChem BioAssay AID504941 (Broad Institute, 2011)
Hit rate of the full screen: of about 1,200 compounds, about 170 (14%) were called active. No rule for the calls is given here. Not all results are given here. Entries with a potency or affinity are not part of this list.

Assay: E. coli Tat export inhibitors, dose response, cherry-pick, set 2, plate reader (AID 504941)
Conditions: E. coli Tat transport reporter; series mostly up to 38 µM; activity change, negative = inhibition: at the top concentration

Activity change, negative = inhibition, inactive:
COc1ccc(OC)c(NC(=O)NCc2cccnc2)c1 6.95%
CN(CC(=O)NCCN1CCOCC1)S(=O)(=O)c1ccc(Cl)cc1 0.713%
Cc1cc(=O)[nH]c(Sc2c(-c3ccccc3)c3ccccc3[nH]c2=O)n1 2.85%
CN1CCN(c2cc3c(cc2F)c(=O)c(C(=O)O)cn3CCF)CC1 -97.2%
CC(C(=O)NC1CCCC1)N1CCN(S(=O)(=O)c2ccc(C(C)(C)C)cc2)CC1 (stereo unspecified) -20.3%
Cc1ccc(S(=O)(=O)N2CCC(C(=O)Nc3nnc(C)s3)CC2)cc1 0.142%
O=C(CCSc1nnc(-c2ccco2)o1)N1CCOCC1 -14.4%
CCc1ccc(-c2cc(C(=O)Nc3ccc(S(=O)(=O)NC(C)=O)cc3)c3ccccc3n2)cc1 -2.02%
CC(=O)c1ccc(NC(=O)C2CCCN2S(=O)(=O)c2cccc3cccnc23)cc1 (stereo unspecified) 16.2%
CN(c1ccccc1)S(=O)(=O)c1cccc(NC(=O)CN2C(=O)NC3(CCCC3)C2=O)c1 -4.76%
CC1(C)C2CCC1(C)C(NC(=O)/C=C/c1ccccc1)C2 (stereo unspecified) 3.31%
COc1ccccc1NC(=S)NC(=O)C(C)C 23.3%
COc1ccc(Nc2nc3ccccc3nc2-n2nc(C)cc2C)cc1 13.7%
COc1cc(NC(=O)C2CCCCC2)c(OC)cc1NC(=O)c1ccco1 -1.98%
Cc1ccc(-c2cc(C(F)F)n3ncc(C(=O)Nc4ccc(S(=O)(=O)Nc5ccccc5C)cc4)c3n2)cc1 -1.66%
Oc1c(Cl)cc(Cl)cc1C1Nc2ccccc2-n2cccc21 (stereo unspecified) -22.8%
O=C(Nc1ccc2c(c1)OCCO2)C1CCCN(S(=O)(=O)c2cccnc2)C1 (stereo unspecified) 11.9%
O=C(c1cccnc1)C1CCCN(Cc2nc(Cc3ccccc3)no2)C1 (stereo unspecified) 2.5%
CN1CCN(c2ccc(S(=O)(=O)N3CCCCC3)cc2NC(=O)c2cccc([N+](=O)[O-])c2)CC1 -5.17%
COc1c2ccoc2nc2c(OC)c(OC[C@@H](O)C(C)(C)O)ccc12 27.5%
Cc1ccnc(SCC(=O)c2cccs2)n1 -5.46%
CC(=O)c1cc(CN2CCN(C3CCCCC3)C(CCO)C2)cs1 (stereo unspecified) 5.91%
O=C1/C(=C/c2cccnc2)Oc2cc(OS(=O)(=O)c3ccccc3)ccc21 19.7%
COc1cccc(NC(=O)c2cccc(C(=O)Nc3cccc(OC)c3)n2)c1 -9.91%
Cc1ccc(S(=O)(=O)NC(C)(C)CSc2nnc(Nc3ccccc3)s2)cc1 -11.6%
CN1CCC(=NNC(=O)C(=O)Nc2cccc(Br)c2)CC1 25.9%
Cc1ccc(C)c(NC(=O)CN(C)C(=O)c2cccc(S(=O)(=O)N(C)C)c2)c1 8.53%
Cc1ncc(CN2CCN(CCC(C)C)C(CCO)C2)s1 (stereo unspecified) 8.33%
COc1ccc(C(=O)NC2(C(F)(F)F)C(=O)Nc3c2c(=O)[nH]c(=O)n3CCc2ccc(OC)c(OC)c2)cc1 (stereo unspecified) 0.11%
CC(C)OCC(O)CN1CCN(CC(O)COc2ccc3c(c2)OCO3)CC1 (stereo unspecified) 10.6%
CCCCN(C)C(=O)c1cc2cc([N+](=O)[O-])cc(OC)c2oc1=O 8.79%
Cc1cccc(N(CC(=O)NC2CCCC2)C(=O)CCCC(=O)Nc2ccccn2)c1 2.32%
CCCCn1c(N)c(N(CCOC)C(=O)COC(=O)C(C)Oc2ccc(Cl)cc2)c(=O)[nH]c1=O (stereo unspecified) 21%
O=C(Nc1nnc(S(=O)(=O)N2CCCCCC2)s1)c1ccccc1Br -23.6%
C=CCn1c(SCC(=O)NCc2ccc3c(c2)OCO3)nnc1-c1cccnc1 7.67%
COC(=O)C[C@H]1c2cc(F)cc(F)c2S(=O)(=O)N1C1CCN(Cc2ccccc2)CC1 1.35%
NC(=O)C1CCN(C(=O)c2ccco2)CC1 -11.7%
NC(=O)C1CCN(C(=O)CSc2nc3ccccc3o2)CC1 12.3%
O=C(CCSc1ccccc1)N1CCN(C(=O)c2ccco2)CC1 -12.1%
O=C(CCc1nc2cccnc2n1Cc1ccccc1)N1CCOCC1 0.529%
CN(Cc1ccccc1)c1ncnc2sccc12 1.04%
COC(=O)c1sccc1NC(=O)c1ccc2c(c1)OCO2 12.6%
Cc1ccccc1C(=O)N1CCC(C(=O)Nc2ccccc2Cl)CC1 18.5%
Cc1ccccc1C(=O)N1CCN(c2ccc(NC(=S)NC(=O)c3cccs3)cc2)CC1 17.9%
O=C(CC1SCCNC1=O)Nc1cccc(Cl)c1 (stereo unspecified) 6.89%
COc1cccc(CN2CCN(Cc3cc(OC)c(OC)cc3[N+](=O)[O-])CC2)c1 2.59%
COc1ccc(CCN2C(=O)CC(NNC(=O)c3ccc(F)cc3)C2=O)cc1OC (stereo unspecified) 4.71%
Cc1cc(C(=O)NNC(=O)c2ccc(F)cc2)c(C)s1 26.3%
Cc1nc(Cl)c(C(=O)NCc2ccccc2)c(C)c1Cl -2.15%
Cc1nn(Cc2ccccc2)c(C)c1NC(=O)c1noc2c1CCc1ccccc1-2 15.8%
CCOc1cccc(=O)c2c(C)n(-c3ccc(C(=O)O)cc3)c(C)c12 14.2%
O=C(CCCc1ccccc1)Nc1ccc2c(c1)OCCO2 9.47%
O=C(O)CC(NCc1ccco1)C(=O)OCCc1ccccc1 (stereo unspecified) 26.3%
Cc1cc(C)c2oc(=O)cc(CN3CCN(Cc4ccc5c(c4)OCO5)CC3)c2c1 4.31%
CCOC(=O)[C@H]1[C@H]2COc3ccc(Cl)cc3[C@@H]2N2C(=O)[C@H](C)NC(=O)[C@@]12C -1.43%
C[C@H]1NC(=O)[C@@]2(C)[C@@H](c3ccccc3)[C@H]3COc4ccccc4[C@H]3N2C1=O 15.3%
CC(=O)c1c(C)[nH]c(C(=O)CSc2nnc3ccccn23)c1C -0.324%
CC(=O)Oc1ccc2c(c1)OC(c1ccccc1)CC21CC(C)(C)NC(=S)N1 (stereo unspecified) 15.6%
C=CCC[C@H](Cc1ccc(F)cc1)C(=O)OC[C@@H](C)NC(=O)[C@H](CC=C)CC(=O)NCCO -6.43%
Nc1nc2n(n1)C(c1cccc(Br)c1)CC(c1ccccc1)N2 (stereo unspecified) 23%
CC(Oc1ccc2c(-c3ccccc3)cc(=O)oc2c1)C(=O)NCCCN1CCOCC1 (stereo unspecified) 12.1%
COc1ccccc1N1CCN(CC(=O)Nc2ccc3c(c2)OCCO3)CC1 12.1%
COc1cccc(CNC(=O)CN2C(=O)CCSc3ccc(S(=O)(=O)N4CCCC4)cc32)c1 -15.2%
Cc1ccc(NC(=S)NCCC2=CCCCC2)cc1 12.6%
O=C(NCc1ccccc1)c1ccc(CS(=O)(=O)c2ccccc2)o1 16.7%
CCC1CCCCN1Cc1nc2c(c(=O)n(C)c(=O)n2C)n1CCCc1ccccc1 (stereo unspecified) -2%
